KDM4E inh – blocks human JMJD2E demethylase activity; 1.6% of 230,000 active; Potency, µM (doses to about 57.1 µM), for the others: at the top dose activity change, negative = inhibition, most hits filed as inhibitors; B2RXH2; AID 2147; JMJD2E catalytic domain, FDH-coupled NADH fluorescence (FDH is formaldehyde dehydrogenase);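 also: potency is read from the fitted curve at half-maximal effect; 0% = wells with enzyme and -100% = buffer wells without enzyme; nearly all actives have a fitted effect of over 50% in size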
Tau ThT inhib – inhibitors of human tau fibril formation, thioflavin T binding. P10636. recombinant tau K18 P301L, heparin-induced fibrillization, ThT fluorescence. Potency, µM (highest dose often 57.4 µM), for inactives: top-dose activity, negative = inhibition, usual class: inhibitors. 2.1% of 270,000 active; also: potency is read from the fitted curve at half-maximal effect; nearly all actives have a fitted effect of over 55% in size
Target sequence (P10636 561-689 P618L limits assumed): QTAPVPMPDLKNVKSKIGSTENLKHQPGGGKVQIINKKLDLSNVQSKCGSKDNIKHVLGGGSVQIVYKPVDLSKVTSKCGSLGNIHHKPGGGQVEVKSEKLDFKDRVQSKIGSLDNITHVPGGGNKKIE
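Tau K18 P301L fragment (15 uM unlabeled plus 0.24 uM Alexa 594-labeled) in 100 mM sodium acetate pH 7 with compound, fibrillization induced by 20 uM heparin for 6 hr at 37 C. Thioflavin T (30 uM) added, fluorescence read after 1 hr (ex 450, em 510 nm).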
PNC inhibitor – blocks assembly of the perinucleolar compartment | PC3M PTB-GFP, PNC prevalence imaging, 16 h; active compounds read low | activity change (PNC), negative = inhibition, % at 10 µM | 3.1% of 140,000 active;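 active = readout at or below -70, meaning at least 70% loss of cells showing the perinucleolar compartment, a nuclear body marking cancer cells; inconclusive = readout between -30 and a set limit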;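 also: plate controls were DMSO wells for no effect and camptothecin positive control wells for full effect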
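Read-out is percentage of cells bearing a perinucleolar compartment, from automated 20x imaging of fixed, Hoechst-stained PC3M PTB-GFP cells. Cells were seeded 4 h, then exposed 16 h to compound (23 nl of library stock) in duplicate plates.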
Tau fluor cs – counter-screen for tau fibril formation inhibitors; tau K18 P301L (four-repeat tau fragment) Alexa594 fluorescence, heparin fibrillization; Potency, µM (series often up to 57.7 µM), without a hit: at the highest dose activity change, negative = decrease; 0.93% of 280,000 active; also: potency is read from the fitted curve at half-maximal effect; nearly all actives have a fitted effect of over 55% in size
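Human K18 P301L tau (15 uM unlabeled plus 0.24 uM Alexa 594-labeled, final) in 100 mM sodium acetate pH 7 was mixed with compound and 20 uM heparin and incubated 6 hr at 37 C.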
Tau FP inhib – inhibitors of human tau fibril formation. P10636. K18 P301L tau heparin fibrillization, Alexa594 FP, 6 h. Potency, µM (titrated, usually from 57.7 µM), inactives show at the highest dose activity, negative = inhibition, actives largely listed as inhibitors. 0.39% of 280,000 active. AID 1468; also: potency is read from the fitted curve at half-maximal effect; nearly all actives have a fitted effect of over 55% in size
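Human tau K18 […] P301L fragment, 15 uM unlabeled plus 0.24 uM Alexa 594-labeled tau (final), with compound and 20 uM heparin in 100 mM sodium acetate pH 7; 6 hr at 37 C, then Alexa 594 FP read.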
NPSR antagonist – neuropeptide S receptor (human) antagonism, cAMP; AID 1461; Potency, µM (series often up to 38.3 µM), for inactives: at the highest dose activity change, negative = inhibition, actives largely listed as inhibitors; CHO-NPSR cells, cAMP TR-FRET, antagonist mode; Q6W5P4; 1% of 220,000 active; also: potency is read from the fitted curve at half-maximal effect; nearly all actives have a fitted effect of over 50% in size
Target sequence (Q6W5P4 whole entry, looked up): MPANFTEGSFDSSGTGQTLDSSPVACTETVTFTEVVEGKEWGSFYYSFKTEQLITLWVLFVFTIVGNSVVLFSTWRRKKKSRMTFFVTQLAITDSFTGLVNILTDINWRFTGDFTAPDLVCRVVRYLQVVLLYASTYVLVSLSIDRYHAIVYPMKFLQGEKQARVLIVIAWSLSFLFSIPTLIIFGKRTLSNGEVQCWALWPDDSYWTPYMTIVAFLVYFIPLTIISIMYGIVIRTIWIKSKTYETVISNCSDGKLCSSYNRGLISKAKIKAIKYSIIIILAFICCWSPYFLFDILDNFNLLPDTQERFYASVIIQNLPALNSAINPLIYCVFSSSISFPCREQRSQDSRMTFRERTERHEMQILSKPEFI
Starred values were filed as active, the others as inactive; ? = inconclusive; . = no result shown; [ ] = remark or other dose. In the library only some 5.1% were active in any assay of this set; here they are far more common. Unless noted, calls follow the shape of the dose curve; as a rule, active = well fitted curve in the direction sought with a large enough effect; inconclusive = small, poorly fitted or top-dose-only effect, or another doubt; inactive = no such curve, though single readings can be large; an effect the other way counts as inactive or inconclusive. Unless noted, % is scaled to controls: 0 for no effect and ±100 for the full control effect.

SMILES	KDM4E inh	Tau ThT inhib	PNC inhibitor	Tau fluor cs	Tau FP inhib	NPSR antagonist
CC(=O)C1=C(c2ccccc2)NC(=S)NC1c1ccc(O)c(O)c1 (stereo unspecified)	22.4µM*	-17.6%	.	-18.4%	0.5%	9.6%
Clc1ccc(Cn2c(/C=C/c3ccco3)nc3ccccc32)cc1	?	?	-84.2*	-8.0%	-2.4%	-44.9%
CCS(=O)(=O)c1ncc(Cl)c(C(=O)N(Cc2ccccc2)c2ccc(OC)cc2)n1	.	?	.	-14.2%	-14.2%	.
C/C(=N\NC(=O)c1ccc(Cl)c(S(=O)(=O)Nc2ccccc2Cl)c1)c1ccncc1	3.7%	-9.4%	-83.3*	-5.9%	3.0%	-9.1%
CSc1ccc(C2NC(=O)c3c(sc4c3CCN(C)C4)N2)cc1 (stereo unspecified)	-3.3%	-5.4%	-21.7	-8.2%	1.5%	-15.9%[46.1 µM]
Cc1ccc(S(=O)(=O)NC(C)(C)CSc2nnc(Nc3ccccc3)s2)cc1	-1.9%	-16.7%	?	17.8µM*[quencher]	3.8%	?
CCOC(=O)C1CCN(C(=O)c2cc3cc4cc(OC)ccc4nc3o2)CC1	?	?	4.3	-8.7%	1.0%	-8.4%[46.1 µM]
COc1ccc(-c2cc(C)nc3c(-c4ccc(OC)c(OC)c4)c(C)nn23)cc1	.	10µM*	.	14.1µM*[quencher]	?	.
CC1=NN2C(=N)/C(=C\c3cc(C)n(-c4ccc(C)cc4)c3C)C(=O)N=C2S1	-0.6%	?	.	-0.7%	6.0%	12.6µM*
CC1(C)Cc2c(c(N3CCOCC3)nc3sc4c(NCc5ccco5)nnnc4c23)CS1	-14.5%	-7.3%	-80.8*	-11.0%	1.0%	?
Cc1cccc(CN2CCN(CC(=O)NCCc3ccc(Cl)cc3)C2=O)c1	.	-13.3%	.	-15.1%	-1.8%	.
C=C(C)Cn1c(=O)c2c(nc3n2CCN3c2ccc(F)cc2)n(C)c1=O	.	-4.1%	.	7.5%	4.0%	.
Fc1cccc2sc(Nc3nc4c(F)cccc4s3)nc12	?	-6.4%	49.1	-15.1%	-3.1%	-52.0%
Cc1cccc(CCNC(=O)c2c[nH]c3ccc(S(=O)(=O)Nc4ccccc4F)cc3c2=O)c1	.	13.7%	.	?	7.08µM*	.
CCNC(=O)c1ccc(-n2c(-c3ccccc3)cc3c2CCCCC3)cc1	.	20.5%	.	?	11.2µM*	.
O=S(=O)(c1ccc(Cl)cc1)n1ccc2cccnc21	0.0%	5.2%	-100.0*	0.6%	-1.0%	-4.2%[46.1 µM]
COc1cc(OC)c(NC(=O)Nc2sc3nc4n(c(=O)c3c2C)CCC(C)CC4)cc1Cl (stereo unspecified)	.	?	.	3.98µM*[quencher]	10.7%	.
CCOCCCNS(=O)(=O)c1ccc2c(c1)CCN2C(=O)CC	1.0%	-10.9%	-109.7*	-4.9%	-6.7%	-12.5%[46.1 µM]
Cc1ccc(NC(=O)Cn2cc(S(=O)(=O)Cc3ccc(F)cc3)c3ccccc32)cc1Cl	.	-2.0%	.	?	-12.6%	.
COc1ccc(CCn2c(N)c(C(=O)NCc3ccco3)c3nc4ccccc4nc32)cc1OC	?	17.8µM*	22.1	?	31.6µM*	-26.6%[46.1 µM]
COc1ccc(OC)c(/C=C2\S/C(=N/NC(=O)c3ccc4ccccc4c3)NC2=O)c1	?	8.91µM*	23.0	?	3.1%	-11.9%
CCOc1cc(C2Nc3ccccc3C(=O)N2c2ccccc2)ccc1O (stereo unspecified)	?	-6.6%	?	-7.1%	2.1%	-2.2%[46.1 µM]
COc1ccc(CNC(=O)COC(=O)c2cc(-c3ccc(Cl)s3)nc3ccccc23)cc1	3.8%	-7.5%	?	-27.8%	?	10µM*
Cc1ccc(Nc2nc(NCc3ccco3)c3ccccc3n2)cc1	?	-5.8%	.	?	-12.1%	-47.6%
S=C(Nc1ccc(Cl)cc1)Nc1ccc2cn[nH]c2c1	?	?	.	?	-7.1%	-3.0%
SMILES	KDM4E inh	Tau ThT inhib	PNC inhibitor	Tau fluor cs	Tau FP inhib	NPSR antagonist
O=C(NCCN1CCCCC1)c1ccc(Cn2c(SCc3ccccc3)nc3cccnc32)cc1	.	?	.	-29.5%	0.7%	.
O=C(NCc1ccco1)c1cccc2c1C(=O)N(C1CCCCC1)C2	4.6%	-4.2%	-100.0*	-2.4%	0.0%	-11.0%[46.1 µM]
COc1cccc(NS(=O)(=O)c2ccc3c(c2)C2C=CCC2C(c2ccc(C(=O)O)cc2)N3)c1 (stereo unspecified)	?	14.1µM*	23.3	12.6µM*[quencher]	?	-27.3%
NC(=S)N/N=C/c1ccc(-c2ccccc2)o1	?	?	.	-21.7%	10.3%	-46.5%
COc1ccc(N(C(=O)COc2ccc(Br)cc2)S(=O)(=O)c2ccc(C)cc2)cc1	.	-7.3%	.	0.8%	3.6%	.
CCN1C(=O)c2cccc3c(S(=O)(=O)N(C(=O)c4ccncc4)c4ccc(OC)cc4)ccc1c23	2.4%	?	-84.8*	-7.7%	?	-6.1%
COC(=O)[C@@H]1CC[C@H](C)[C@@H](c2ccc(C)cc2)N1C(=O)c1ccc(/C=N/O[C@@H](C)CN2CCCCc3nc(C)c(C)cc32)cc1	-3.8%	?	?	-25.5%	-2.9%	10µM*
COc1ccc(N2CCN(C(=O)c3cc4c(s3)-c3ccccc3OC4)CC2)cc1	.	-9.0%	.	-12.2%	-5.2%	.
Oc1ccccc1-c1cc(C(F)(F)F)[nH]n1	-3.8%	.	.	-2.9%	-5.7%	1.0%
Cc1c(C(=O)Nc2cccc(C#N)c2)sc2nc3n(c(=O)c12)CCCCC3	.	-15.1%	.	-17.5%	-2.8%	.
NC(=O)N/N=C/c1ccc(-c2ccc([N+](=O)[O-])cc2)o1	-6.7%	.	.	?	2.1%	-29.1%
O=C(Cn1c(C(=O)NCC2CCCO2)cc2sccc21)c1ccccc1 (stereo unspecified)	-9.7%	-7.0%	21.4	-1.7%	2.7%	-17.3%[46.1 µM]
CCc1cc2c(=O)c(-c3cnn(-c4ccccc4)c3)c(C)oc2cc1OCC(=O)Nc1ccc(F)c(F)c1	6.3%	-9.2%	?	-9.1%	-4.5%	7.94µM*
Cc1sc2ccc3sccc3c2[n+]1C	14.1µM*	25.1µM*	.	-24.4%	?	-13.2%
O[C@H]1[C@H]2c3cc4c(cc3CN3CCC(=C[C@@H]1O)[C@H]23)OCO4	.	-3.3%	.	-1.0%	-4.1%	.
COc1ccc(NC(=O)c2c(NCc3ccc(C)o3)sc3c2CCCCC3)c(OC)c1	.	17.8µM*	.	?	?	.
Cc1ccc(/C=C/c2nc3ccccc3c(=O)n2CCc2ccccc2)cc1	?	-11.5%	-82.6*	-12.8%	-6.8%	37.5%
CC1=C(C)CC(c2ccccc2)C(C(=O)c2ccccc2O)C1 (stereo unspecified)	.	-5.2%[11.5 µM]	.	-5.8%[11.6 µM]	1.1%[11.6 µM]	.
Cc1cc(N=Nc2ccc(Cl)cc2)cc(CN2CCCC2)c1O	3.1%	28.2µM*	.	?	?	?
CCOCCCNC(=O)C(c1ccc(Cl)cc1)N(Cc1ccc2c(c1)OCO2)C(=O)CNC(C)=O (stereo unspecified)	-3.9%	-4.7%	.	2.5%	6.2%	-8.6%
CCc1nnc2c(Nc3cccc(F)c3)nc3ccc(C(=O)c4ccccc4)cc3n12	.	3.2%	.	-0.1%	0.6%	.
Cc1cc(C(=O)C(=O)Nc2nnc(C(C)C)s2)c(C)n1-c1ccccc1	.	1.9%	.	-8.4%	-4.9%	.
CCOc1ccc(NC(=O)NC(C)c2c(-n3cccc3)sc3c2CCN(CC)C3)cc1 (stereo unspecified)	.	-12.9%	.	?	11.7%	.
COc1ccc(C2NC(=O)c3c(sc4c3CCN(C)C4)N2)cc1O (stereo unspecified)	.	5.62µM*	.	-23.1%	-7.4%	.

Screening results from PubChem.
